# FLuc inh: Firefly luciferase inhibition profiling of diverse chemical library using quantitative high-throughput screening. Luciferin 4-monooxygenase (Photinus pyralis), P08659. purified P. pyralis luciferase, luminescence, biochemical. Potency, µM (highest dose often 115 µM), usual class: inhibitors. 76,000 tested, 2.5% active; further: on the % scale 0 is the no-effect control and ±100 the full control effect; nearly all actives have a fitted effect of over 65% in size
#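 Luminescence read by CCD imager after adding enzyme (10nM final) to wells holding compound, titrated in qHTS. Substrates 10uM each D-luciferin and ATP; buffer 50mM Tris acetate pH 7.5, 10mM Mg acetate, Tween-20, BSA.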
# HEK cytotox: Cytotoxic Profiling in HEK 293 Cell Line of Diverse Libraries Using Quantitative High-Throughput Screening; HEK 293 viability, ATP luminescence (CellTiter-Glo), 48-72 h; Potency, µM (series often up to 115 µM), for the others: top-dose activity change, negative = cytotoxicity, most hits filed as inhibitors; 94,000 tested, 6.6% active; further: on the % scale 0 is the no-effect control and ±100 the full control effect; nearly all actives have a fitted effect of over 60% in size
#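 HEK 293 seeded at 250 cells/well receive compound via pintool. After 48 or 72 hr at 37 degree Celsius, 5% CO2 and 95% humidity, CellTiter-Glo is dispensed and luminescence read following 10 min at room temperature.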
# GPT2 inhibitor: Primary qHTS assay for inhibitors of Glutamate pyruvate transaminase 2 (GPT2); 100,000 tested, 0.25% active; Recombinant GPT2, coupled pyruvate oxidase/HRP Amplex Red fluorescence; Potency, µM (highest dose often 57.7 µM), for the others: at the highest dose activity change, negative = inhibition, usual class: inhibitors; Alanine aminotransferase 2 (Homo sapiens), Q8TD30; further: on the % scale 0 is the no-effect control and ±100 the full control effect; nearly all actives have a fitted effect of over 60% in size
# Target sequence (Q8TD30 whole entry, looked up): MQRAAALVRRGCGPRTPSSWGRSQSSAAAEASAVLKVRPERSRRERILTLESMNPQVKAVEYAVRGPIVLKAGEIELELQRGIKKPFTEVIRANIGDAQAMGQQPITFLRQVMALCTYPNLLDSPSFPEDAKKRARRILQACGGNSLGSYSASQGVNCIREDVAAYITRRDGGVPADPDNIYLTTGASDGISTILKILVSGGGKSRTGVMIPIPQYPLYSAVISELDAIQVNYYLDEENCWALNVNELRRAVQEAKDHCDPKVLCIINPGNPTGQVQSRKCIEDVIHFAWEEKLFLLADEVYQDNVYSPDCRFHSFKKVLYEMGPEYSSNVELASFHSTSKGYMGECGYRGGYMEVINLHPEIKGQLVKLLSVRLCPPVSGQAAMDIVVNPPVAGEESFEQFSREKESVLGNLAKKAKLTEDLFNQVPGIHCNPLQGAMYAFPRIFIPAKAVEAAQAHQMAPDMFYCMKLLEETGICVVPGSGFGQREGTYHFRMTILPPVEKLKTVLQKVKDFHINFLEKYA
#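 Fluorescence of coupled pyruvate oxidase/HRP/Amplex Red system (50uM Amplex, 30 min, dark) reports pyruvate formed by GPT2. Enzyme reaction: 10ng/uL GPT2, 2mM L-alanine, 250uM a-KG, 30 min room temperature, pH 7.5; 50uM AOA control.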
# NIH3T3 tox: Cytotoxic Profiling in NIH 3T3 Cell Line of Diverse Libraries Using Quantitative High-Throughput Screening; AID 1345082, 2018; NIH 3T3 viability, CellTiter-Glo ATP luminescence, 48-72 h; Potency, µM (doses to about 96.7 µM), without a hit: top-dose activity change, negative = cytotoxicity, actives largely listed as inhibitors; 94,000 tested, 4.3% active; further: on the % scale 0 is the no-effect control and ±100 the full control effect; nearly all actives have a fitted effect of over 55% in size
#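 NIH 3T3 cells at 400 cells/well received 23 nL of compound by pintool and were incubated 48 or 72 h at 37 °C. Viability was read as ATP-coupled CellTiter-Glo luminescence.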
# NPR1 antag: Natriuretic polypeptide receptor (hNpr1) antagonism - Primary qHTS; Atrial natriuretic peptide receptor 1 (Homo sapiens), P16066; HEK293 hNpr1 GloSensor cGMP, ANP-stimulated luminescence; Potency, µM (doses to about 46.3 µM), without a hit: at the top dose activity change, negative = inhibition, hits mostly inhibitors; 76,000 tested, 1.6% active; calls by dose curve; further: on the % scale 0 is the no-effect control and ±100 the full control effect; nearly all actives have a fitted effect of over 60% in size
#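 HEK293 cells stably expressing human Npr1 and cGMP GloSensor pGS-40F, loaded 2 h with 2% GloSensor reagent, given compound 30 min at room temperature. Luminescence read before and 20 min after 0.1 nM hNppA.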
# NPR1 antag cnf: Natriuretic polypeptide receptor (hNpr1) antagonism - Confirmation; shares compounds with NPR1 antag; HEK293 hNpr1 cGMP GloSensor luminescence, ANP-stimulated; Potency, µM (top dose mostly 57.6 µM), for the others: at the top dose activity change, negative = inhibition, hits mostly inhibitors; 1,400 tested, 76% active; AID 1347044, 2019; calls by dose curve; further: nearly all actives have a fitted effect of over 70% in size
# NPR2 antag: Natriuretic polypeptide receptor (hNpr2) antagonism - Subtype selectivity assay; shares compounds with NPR1 antag; 1,400 tested, 67% active; Potency, µM (series often up to 57.6 µM), without a hit: at the top dose activity change, negative = inhibition, actives largely listed as inhibitors; AID 1347046, 2019; HEK293 hNpr2 GloSensor cGMP luminescence, CNP-stimulated; calls by dose curve; further: nearly all actives have a fitted effect of over 70% in size
# FLuc counter: Natriuretic polypeptide receptor (hNpr1) antagonism - Confirmation firefly luciferase (FLuc) inhibition counterscreen; shares compounds with NPR1 antag; Potency, µM (doses to about 57.6 µM), without a hit: at the highest dose activity change, negative = inhibition, most hits filed as inhibitors; 1,400 tested, 0.7% active; purified FLuc enzyme, luminescence, Km substrate; further: 0% is about no effect
# GloSensor cGMP: Natriuretic polypeptide receptor (hNpr1) antagonism - Counterscreen GloSensor control cell line. shares compounds with NPR1 antag. HEK293 GloSensor cGMP, SNP-stimulated, luminescence. Potency, µM (doses to about 57.6 µM), without a hit: at the top dose activity change, negative = inhibition, hits mostly inhibitors. 1,400 tested, 69% active. AID 1347051, 2019; calls by dose curve; further: on the % scale 0 is the no-effect control and ±100 the full control effect; nearly all actives have a fitted effect of over 70% in size
# * hit, by the source's call; i = inactive; ? = inconclusive; / = no result shown; ! = not confirmed by another sample; [ ] = dose if it differs, or a comment. The list is not random: actives were taken first. Their share in the collection is about 10%. Unless noted, the call rests on the fitted dose curve; in most records, active means well fitted curve in the direction sought with a large enough effect; inconclusive means small, poorly fitted or top-dose-only effect, or another doubt; inactive means no such curve, though single readings can be large; an effect the other way counts as inactive or inconclusive. Potency means the concentration at half of the fitted maximal effect.
SMILES,FLuc inh,HEK cytotox,GPT2 inhibitor,NIH3T3 tox,NPR1 antag,NPR1 antag cnf,NPR2 antag,FLuc counter,GloSensor cGMP
O=C(Cc1ccccc1)Nc1ccc([C@@H](O)[C@H]2COCC(=O)N2Cc2ccccc2)cc1,i,-13%[172 µM],3%[88.5 µM],-18%[174 µM],2%[70.6 µM],/,/,/,/
Cc1ccc2c(n1)N(C)[C@H](CO)CCN(Cc1ccccc1Cl)C2,i,?,-16%[88.5 µM],?,-9%[70.6 µM],/,/,/,/
Cn1nc(C(=O)N2CCN(c3cc(-c4ccccc4)[nH]n3)CC2)c2ccccc21,i,?,i,?,6%,/,/,/,/
Cc1ccc(Nc2ccnc(N3CCN(C(=O)c4ccc(C)cc4)CC3)n2)cc1,/,?,0%,?,/,/,/,/,/
Cc1ccc(Nc2ccnc(N3CCC(NC(=O)C4CCCC4)CC3)n2)cc1,/,?,i,?,/,/,/,/,/
Cc1ccc(C(=O)N2CCN(C(=O)c3nnn4c3COC(c3ccc(Cl)cc3)C4)CC2)c(C)c1 (stereo unspecified),i,?,1%,?,?,22µM*,24µM*,2%,22µM*
O=C(Cc1ccc(F)cc1)N1CCCC(C(=O)N2CCC(c3ccccc3)CC2)C1 (stereo unspecified),/,?,-24%,?,/,/,/,/,/
COc1ccccc1OCCNC(=O)C1CCN(c2cc(C(F)(F)F)nc(C)n2)CC1,i,?,i,?,?,-22%,-7%,-3%,0%
COc1ccc(-c2ccccc2NC(=O)C2CCCN(Cc3ccc(O)c(OC)c3)C2)cc1 (stereo unspecified),i,?,i,?,-1%,/,/,/,/
N#Cc1ccc(C(=O)N2CCN(c3cc(-c4ccc(Cl)cc4)[nH]n3)CC2)cc1,i,?,i,?,6.3µM*,9.7µM*,11µM*,4%,6.9µM*
CCCCn1c(CN(C)Cc2cnn(-c3ccccc3C)c2)cnc1S(=O)(=O)CC,i,?,-19%,?,-16%,/,/,/,/
CN1CCN(c2ccc(-c3nccc4c(=O)cc(N(C)c5ccccc5)oc34)cn2)CC1,?,?,-15%[88.5 µM],?,-1%[70.6 µM],/,/,/,/
COCCN1CCOc2nc(-c3cc4ccccc4o3)ncc2C1=O,i,?,-7%[88.5 µM],?,13µM*,9.9µM*,9.9µM*,0.5µM*,7.9µM*
Cc1ccc([S+](=O)([O-])NCCNC(=O)c2cccc(-c3ccsc3)c2)cc1,/,?,1%,?,/,/,/,/,/
COc1cccc([S+](=O)([O-])N2CCC3(C2)C(=O)N(Cc2ccccc2)c2ccccc23)c1 (stereo unspecified),i,?,i,-30%,20%,/,/,/,/
O=C(c1ccccc1Cl)N1CCC(C(=O)N2CCCC2c2nc3ccncc3[nH]2)CC1 (stereo unspecified),/,0%,?,i,/,/,/,/,/
COCCn1cnc2ccc(-c3ccc(F)c(Cl)c3)nc2c1=O,i,-28%[172 µM],-3%[88.5 µM],?,-2%[70.6 µM],/,/,/,/
O=C(c1ccc(F)cc1Cl)N1CCC(n2cc(-c3nc(C4CC4)no3)nn2)C1 (stereo unspecified),i,?,i,?,16µM*,27µM*,?,-1%,?
O=C(NCc1ccccc1)c1nc2sccn2c1-c1ccccc1,/,-4%,i,-28%,/,/,/,/,/
COc1ccc(-c2ccc(C(=O)NCc3ccccc3)cc2)nn1,/,-27%[172 µM],/,-22%[138 µM],/,/,/,/,/
Fc1ccc(CN2CCC(Oc3ccccc3-c3nc(-c4cnccn4)no3)C2)cc1F (stereo unspecified),i,25µM*,-3%,?,-18%,?,-29%,-16%,0%
Cc1ccc(C2Cn3nnc(C(=O)N4CCN(C(=O)c5cccc(C)c5)CC4)c3CO2)cc1 (stereo unspecified),i,45µM*,i,?,11µM*,22µM*,22µM*,-1%,19µM*
Cc1ccccc1-c1cnc2[nH]cc(CC(=O)N3CCOCC3)c2c1,i,112µM*,i,-55%[138 µM],2.8µM*,2.8µM*,4.4µM*,-1%[86.2 µM],2.2µM*
COc1ccccc1CC(=O)N1CCN(C(=O)c2nnn3c2COC(c2ccc(C)cc2)C3)CC1 (stereo unspecified),i,?,-3%,-33%,10µM*,19µM*,19µM*,2%,15µM*
COc1ccc(-c2noc(CC3CCN(C(=O)c4ccc(OC)nc4)CC3)n2)cc1,i,?,3%,?,7.1µM*,5.4µM*,6.1µM*,1%,5.4µM*
O=C(CN1CCCc2nc(-c3ccccc3)ncc2C1=O)NCCc1c[nH]c2ccccc12,i,?,3%,?,10µM*,27µM*,?,-10%,22µM*
CCC(=O)N(C1CCOCC1)C1CCN(S(=O)(=O)c2cccc(C)c2)CC1,i,1%,-1%,-19%,-2%,/,/,/,/
CCn1cc(-c2ccc(C)cc2)cc1C(=O)N1CCN(c2ccccn2)CC1,i,32µM*,?,35µM*,14µM*,19µM*,19µM*,-2%,15µM*
